# Test results taken from PubChem BioAssay AID1508636 (National Center for Advancing Translational Sciences (NCATS), 2021).
# Records with an inconclusive call do not appear. A call without a number means that no potency is given here. Activity calls are given as the source filed them. Calls follow the shape of the dose curve; as a rule, active = well fitted inhibition curve with a large enough effect; inconclusive = small, poorly fitted or top-dose-only effect; inactive = flat fitted curve, though single readings scatter.
# Molecular target: ATP-dependent translocase ABCB1 (Homo sapiens) (UniProt P08183)
# Test: qHTS for characterization and localization of zebrafish homologs of the human ABCB1 multidrug transporter: P-gp overexpressing MDR-19 cells
# Settings: MDR-19 cells overexpressing P-gp, CellTiter-Glo luminescence viability, 72 h; series mostly up to 46.1 µM
# From the text: The zebrafish has emerged as a potential model to study the blood-brain barrier (BBB) given its similarities with mammalian systems. However, little information has been available with regard to homologous ATP-binding cassette transporters expressed at the zebrafish BBB. Two transporters that are highly expressed at the human BBB are P-glycoprotein (P-gp, encoded by the ABCB1 gene) and ABCG2 (encoded by the ABCG2 gene). In this study, we focus on characterization of P-gp homologs in the zebrafish, which has two genes that are homologous to human ABCB1 - abcb4 and abcb5. We generated stably-transfected cell lines to determine their substrate specificities. […] Zebrafish abcb4 also colocalized with claudin 5 expression in brain endothelial cells.
# A high-throughput screen was performed as previously described on empty vector transfected cells, P-gp-overexpressing MDR-19 cells and cells transfected with full-length zebrafish abcb4 (ZF Abcb4) or abcb5 (ZF Abcb5). Briefly, cells were plated into 1536-well plates at a density of 500 cells/well in 5 uL media. P-gp substrate compounds (approximately 90) selected from our previous study were then added at varying concentrations using a 1536-head pin tool (Kalypsis, San Diego, CA) and plates were incubated at 37C in 5% CO2 for 72 h. CellTiter-Glo reagent (Promega) was dispensed into the wells, incubated for 5 min and luminescence was read on a ViewLux instrument (Perkin-Elmer).
# Cytotoxic compounds were defined as those that yielded a curve class of -1.1, -1.2, -2.1, -2.2, -2.3, or -2.4, a maximum response of >50% and an AC50 of < 10 uM. All compounds from screening analysis were tested in Vector (empty vector control), MDR-19 (P-gp overexpressing), zebrafish abcb4 (ZF Abcb4) and abcb5 (ZF Abcb5) expression cell lines.
# 1. Tobie D Lee, Olivia W Lee, Kyle R Brimacombe, Lu Chen, Rajarshi Guha, Sabrina Lusvarghi, Bethilehem G Tebase, Carleen Klumpp-Thomas, Robert W Robey, Suresh V Ambudkar, Min Shen, Michael M Gottesman, Matthew D Hall. A High-Throughput Screen of a Library of Therapeutics Identifies Cytotoxic Substrates of P-glycoprotein. Mol Pharmacol. 2019, Nov;96(5):629-640.
# ATP-dependent translocase ABCB1 (Homo sapiens), sequence (P08183 whole entry, looked up): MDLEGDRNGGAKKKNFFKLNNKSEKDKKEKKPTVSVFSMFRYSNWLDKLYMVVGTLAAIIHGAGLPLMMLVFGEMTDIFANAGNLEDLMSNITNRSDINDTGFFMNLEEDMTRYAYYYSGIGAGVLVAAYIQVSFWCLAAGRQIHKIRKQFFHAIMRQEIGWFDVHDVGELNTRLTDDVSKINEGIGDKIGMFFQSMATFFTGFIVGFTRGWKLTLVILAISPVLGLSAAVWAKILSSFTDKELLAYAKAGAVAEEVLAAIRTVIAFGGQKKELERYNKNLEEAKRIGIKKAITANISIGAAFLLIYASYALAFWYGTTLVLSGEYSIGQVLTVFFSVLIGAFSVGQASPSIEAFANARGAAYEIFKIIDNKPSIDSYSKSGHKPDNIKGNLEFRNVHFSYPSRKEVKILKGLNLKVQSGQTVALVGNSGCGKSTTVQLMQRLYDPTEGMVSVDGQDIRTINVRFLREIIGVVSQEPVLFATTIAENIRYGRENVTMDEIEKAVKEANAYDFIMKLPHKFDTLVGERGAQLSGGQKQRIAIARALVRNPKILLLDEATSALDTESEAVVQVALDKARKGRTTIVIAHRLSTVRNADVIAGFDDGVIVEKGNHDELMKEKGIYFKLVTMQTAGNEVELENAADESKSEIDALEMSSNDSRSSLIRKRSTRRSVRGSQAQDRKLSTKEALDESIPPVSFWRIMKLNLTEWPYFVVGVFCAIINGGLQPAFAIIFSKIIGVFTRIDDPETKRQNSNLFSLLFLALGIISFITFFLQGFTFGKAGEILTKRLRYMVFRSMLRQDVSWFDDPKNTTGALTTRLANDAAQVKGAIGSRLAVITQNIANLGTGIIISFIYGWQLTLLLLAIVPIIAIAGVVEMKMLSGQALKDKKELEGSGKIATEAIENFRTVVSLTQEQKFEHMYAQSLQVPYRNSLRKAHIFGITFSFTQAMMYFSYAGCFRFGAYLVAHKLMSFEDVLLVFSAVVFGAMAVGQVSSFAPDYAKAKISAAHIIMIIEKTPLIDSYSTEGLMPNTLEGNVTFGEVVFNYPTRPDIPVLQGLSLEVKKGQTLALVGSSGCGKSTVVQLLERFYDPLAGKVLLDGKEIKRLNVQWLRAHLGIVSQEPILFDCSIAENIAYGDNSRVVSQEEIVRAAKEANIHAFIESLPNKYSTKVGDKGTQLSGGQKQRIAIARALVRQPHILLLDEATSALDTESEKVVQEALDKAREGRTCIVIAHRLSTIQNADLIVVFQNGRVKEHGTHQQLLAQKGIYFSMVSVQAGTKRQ
row,SMILES,Potency
1,CCCCc1nc2cc(C=CC(=O)NO)ccc2n1CCN(CC)CC,5.26 µM (active)
2,CN(C)C1CCN(C(=O)c2ccc(NC(=O)Nc3ccc(-c4nc(N5CCOCC5)nc(N5CCOCC5)n4)cc3)cc2)CC1,inactive
3,O=C(NC1CC1)c1cccc(-c2ccc3c(NC(=O)C4CC4)n[nH]c3c2)c1,inactive
4,C#Cc1cccc(Nc2ncnc3cc(OC)c(OCCCCCCC(=O)NO)cc23)c1,14.8 µM (active)
5,CN(C)C/C=C/C(=O)Nc1cccc(C(=O)Nc2ccc(Nc3nccc(-c4cccnc4)n3)cc2)c1,inactive
6,CCN1CCN(Cc2ccc(NC(=O)Nc3ccc(Oc4cc(NC)ncn4)cc3)cc2C(F)(F)F)CC1,inactive
7,COc1cc2c(NC3CCN(C(C)C)CC3)nc(N3CCCN(C)CC3)nc2cc1OCCOCCN(C)C,inactive
8,Cc1[nH]c2ccccc2c1CCNCc1ccc(/C=C/C(=O)NO)cc1,1.32 µM (active)
9,CC(=O)O[C@@H]1C[C@H](O)[C@@]23CO[C@@H](O)C1(C)[C@@H]2C[C@@H](O)[C@]1(C)[C@@H]3C(=O)[C@H](OC(C)=O)[C@@]2(C)[C@H](c3ccoc3)C[C@H]3O[C@]321,3.72 µM (active)
10,COc1cc2c(NC3CCN(C(C)C)CC3)nc(N3CCCN(C)CC3)nc2cc1OCCCN1CCCC1,inactive
11,CC(C)CC(=O)Nc1n[nH]c2c1CN(C(=O)C1CCN(C)CC1)C2(C)C,inactive
12,COc1cccc2c1C(=O)c1c(O)c3c(c(O)c1C2=O)C[C@@](O)(C(=O)CO)C[C@H]3O[C@H]1C[C@H](N)[C@@H](O)[C@H](C)O1,11.8 µM (active)
13,CO[C@H]1/C=C/C=C/C=C/C[C@H](OC(=O)[C@@H](C)NC(=O)C2CCCCC2)[C@H](C)[C@@H](O)/C(C)=C/CCc2cc(O)cc(c2)NC(=O)C1,inactive
